Results on six compounds are retold here after PubChem BioAssay (EPA / NIEHS).

Structures are written as SMILES. Values joined by “and” are separate entries in the source; they are usually repeats but may differ in a detail not shown here. Equal values may be shown once. More than one record can exist for a structure, and the calls need not agree. Active and inactive are the calls of the source. The calls were made as follows: active = hit-call score of the fitted dose curve at least 0.9, where 1 is the maximum; inactive = score below 0.9.

Read-out in assay [1]: Monokine induced gamma interferon (MIG), CXCL9 (gene 4283)
Description: BSK_KF3CT_MIG: BioMAP Diversity Plus: KF3CT Assay for Monokine induced gamma interferon (MIG) Biomarker Activity (AID 2284248). The note with it: primary human keratinocytes with fibroblasts. In outline: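 ELISA read-out of MIG after 24 h chemical exposure of human skin primary co-culture (keratinocytes, foreskin fibroblasts). Gain of signal relative to DMSO negative control was analysed.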

Read-out in assay [2]: Vascular cell adhesion molecule 1 (VCAM1), VCAM1 (gene 7412)
Put plainly: BSK_BF4T_VCAM1: BioMAP Diversity Plus: BF4T Assay for Vascular cell adhesion molecule 1 (VCAM1) Biomarker Activity (AID 2284249). The conditions noted are these: primary human bronchial epithelial cells with fibroblasts. In outline: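 Human bronchial epithelial cell and dermal fibroblast co-culture exposed 24 h. VCAM-1 measured by ELISA; parallel SRB total-protein staining for cytotoxicity. Fitted in positive direction relative to DMSO.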

Read-out in assay [3]: Plasminogen activator inhibitor-1 (PAI1), SERPINE1 (gene 5054)
Put plainly: BSK_KF3CT_PAI1: BioMAP Diversity Plus: KF3CT Assay for Plasminogen activator inhibitor-1 (PAI1) Biomarker Activity (AID 2284252). The conditions noted are these: primary human keratinocytes with fibroblasts. In outline:
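Signal is PAI-1 detected by ELISA in a human skin-derived keratinocyte/fibroblast co-culture, 24 h after dosing; DMSO served as negative control and baseline.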

Read-out in assay [4]: Macrophage Inflammatory Protein-1 Alpha (MIP1a), CCL3 (gene 6348)
Put plainly: BSK_IMphg_MIP1a: BioMAP Diversity Plus: IMphg Assay for Macrophage Inflammatory Protein-1 Alpha (MIP1a) Biomarker Activity (AID 2284255). The conditions noted are these: primary human endothelial cells with macrophages. In outline:
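Co-culture of human venular endothelial cells and macrophages exposed to compounds for 24 h; MIP-1a measured by ELISA relative to DMSO. Cytotoxicity assessed in parallel cultures by sulforhodamine B total-protein staining at 560 nm.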

Read-out in assay [5]: Plasminogen activator inhibitor-1 (PAI1), SERPINE1 (gene 5054)
Put plainly: BSK_MyoF_PAI1: BioMAP Diversity Plus: MyoF Assay for Plasminogen activator inhibitor-1 (PAI1) Biomarker Activity (AID 2284256).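 Also: PAI-1 protein level measured by ELISA in fibroblast cultures; PAI-1 read 24 h after compound addition.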 The note with it: primary human lung fibroblasts. The gist of the method:
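MyoF lung fibroblasts, human primary; compound 24 h; PAI-1 ELISA; positive-direction fit vs DMSO baseline; parallel SRB total-protein staining for cytotoxicity.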

Read-out in assay [6]: CD69, CD69 (gene 969)
Description: BSK_IMphg_CD69: BioMAP Diversity Plus: IMphg Assay for CD69 Biomarker Activity (AID 2284257). The note with it: primary human endothelial cells with macrophages. The gist of the method:
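Human venular endothelial cells co-cultured with macrophages; CD69 quantified by ELISA 24 h after compound addition. Activity fitted in the positive direction relative to DMSO baseline; cytotoxicity tracked in parallel cultures via SRB total-protein staining.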

Read-out in assay [7]: Eotaxin 3, CCL26 (gene 10344)
Description: BSK_BF4T_Eotaxin3: BioMAP Diversity Plus: BF4T Assay for Eotaxin 3 Biomarker Activity (AID 2284258). The conditions noted are these: primary human bronchial epithelial cells with fibroblasts. The gist of the method:
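Co-culture of human bronchial epithelial cells and dermal fibroblasts, exposed to chemicals for 24 h versus DMSO. Eotaxin-3 quantified by ELISA; cytotoxicity checked in parallel cultures by sulforhodamine B total-protein staining.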

Read-out in assay [8]: Monocyte Chemoattractant Protein-1 (MCP1), CCL2 (gene 6347)
Description: BSK_BF4T_MCP1: BioMAP Diversity Plus: BF4T Assay for Monocyte Chemoattractant Protein-1 (MCP1) Biomarker Activity (AID 2284259). The note with it: primary human bronchial epithelial cells with fibroblasts. In outline: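 Co-culture of bronchial epithelial cells and dermal fibroblasts dosed with chemical; MCP-1 measured by ELISA 24 h later. Activity fitted in positive direction versus DMSO; cytotoxicity checked by SRB staining in parallel cultures.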

Read-out in assay [9]: Interleukin-8 (IL8), CXCL8 (gene 3576)
Put plainly: BSK_MyoF_IL8: BioMAP Diversity Plus: MyoF Assay for Interleukin-8 (IL8) Biomarker Activity (AID 2284261). The conditions noted are these: primary human lung fibroblasts. The gist of the method:
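Lung fibroblasts (human primary) → chemical exposure → 24 h → IL-8 measured by ELISA. Signal increase scored versus DMSO control.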

Read-out in assay [10]: CD90, THY1 (gene 7070)
Put plainly: BSK_BF4T_CD90: BioMAP Diversity Plus: BF4T Assay for CD90 Biomarker Activity (AID 2284262). The conditions noted are these: primary human bronchial epithelial cells with fibroblasts. The gist of the method: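 Co-culture of human bronchial epithelial cells and dermal fibroblasts, 24 h compound exposure. Cell-surface CD90 measured by ELISA relative to DMSO; parallel SRB total-protein staining for cytotoxicity.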

Read-out in assay [11]: Interleukin-8 (IL8), CXCL8 (gene 3576)
Description: BSK_BF4T_IL8: BioMAP Diversity Plus: BF4T Assay for Interleukin-8 (IL8) Biomarker Activity (AID 2284263). The note with it: primary human bronchial epithelial cells with fibroblasts. In outline: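 Human bronchial epithelial cells with dermal fibroblasts co-culture; IL-8 measured by ELISA 24 hours after dosing, fitted vs DMSO. Cytotoxicity tracked in parallel cultures by SRB total-protein staining.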

Read-out in assay [12]: Interleukin-1 alpha (IL1a), IL1A (gene 3552)
Put plainly: BSK_BF4T_IL1a: BioMAP Diversity Plus: BF4T Assay for Interleukin-1 alpha (IL1a) Biomarker Activity (AID 2284264). The note with it: primary human bronchial epithelial cells with fibroblasts. In outline: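 Human bronchial epithelial cells co-cultured with dermal fibroblasts, dosed and read at 24 h. Secreted/surface IL-1α quantified by ELISA; gain-of-signal fitted relative to DMSO baseline. Parallel SRB total-protein staining tracked cytotoxicity.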

Read-out in assay [13]: Decorin, DCN (gene 1634)
Description: BSK_MyoF_Decorin: BioMAP Diversity Plus: MyoF Assay for Decorin Biomarker Activity (AID 2284265). The conditions noted are these: primary human lung fibroblasts. The gist of the method: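 ELISA readout of decorin, 24 h post-dosing; primary human lung fibroblast (MyoF) culture; gain-of-signal fit vs DMSO baseline.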

A short description of assay [14]: BSK_MyoF_SRB: Viability Assessment in the BioMAP Diversity Plus: MyoF Assay (AID 2284267).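 Also: total protein by SRB absorbance in parallel cultures as cytotoxicity measure.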 The note with it: primary human lung fibroblasts. The gist of the method: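 Cytotoxicity in primary human lung fibroblasts is gauged by SRB total-protein staining 24 h after dosing, with DMSO as the negative control.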
Read-out in assay [15]: Interferon-inducible T-cell alpha chemoattractant (ITAC), CXCL11 (gene 6373)
Description: BSK_hDFCGF_ITAC: BioMAP Diversity Plus: hDFCGF Assay for Interferon-inducible T-cell alpha chemoattractant (ITAC) Biomarker Activity (AID 2284251). The note with it: primary human foreskin fibroblasts. The gist of the method:
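ELISA readout of I-TAC after 24 h chemical exposure; human dermal foreskin fibroblast primary cells. Positive-direction fitting vs DMSO baseline. Parallel SRB total-protein staining (0.1% SRB after 10% TCA fixation, 560 nm) flags cytotoxicity.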

Read-out in assay [16]: Intercellular Adhesion Molecule 1 (ICAM1), ICAM1 (gene 3383)
Put plainly: BSK_BF4T_ICAM1: BioMAP Diversity Plus: BF4T Assay for Intercellular Adhesion Molecule 1 (ICAM1) Biomarker Activity (AID 2284260). The conditions noted are these: primary human bronchial epithelial cells with fibroblasts. In outline: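 Co-culture of human bronchial epithelial cells and dermal fibroblasts exposed 24 h to chemical; cell-surface ICAM-1 quantified by ELISA. Parallel SRB total-protein staining assessed cytotoxicity; activity fitted relative to DMSO.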

Read-out in assay [17]: Collagen I, COL1A1 (gene 1277)
Put plainly: BSK_hDFCGF_CollagenI: BioMAP Diversity Plus: hDFCGF Assay for Collagen I Biomarker Activity (AID 2284250). The conditions noted are these: primary human foreskin fibroblasts. In outline:
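Cells were primary human foreskin fibroblasts treated for 24 h. Collagen I levels were then determined by ELISA and compared against DMSO controls.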

Turning to `NC(=O)C(F)(F)C(F)(F)C(F)(F)F`, the outcome in assay [1], in [2], in assay [3], in assay [4], in assay [5] and in [6] was inactive. Further, the outcome in assay [7], in [8], in assay [9], in assay [10], in assay [11] and in assay [12] was inactive. Moreover, the outcome in assay [13] and in [14] was inactive.
Consider `C=CC(=O)OCCC(F)(F)C(F)(F)C(F)(F)C(F)(F)F`, for which the result in assay [1], in [2], in assay [3], in [4], in assay [6] and in [7] was inactive. Besides, the result in assay [8], in [9], in assay [10], in [11], in assay [12] and in assay [13] was inactive. Besides, the outcome in assay [14] was inactive. For the same compound, the AC50 – broadly, the midpoint of the concentration-response curve, whichever way the signal moves – in assay [15] was 25 µM (active) and 21.5 µM (active).
On to `FC(F)(F)C(F)(F)C(F)(F)C(F)(F)C(F)(F)C(F)(F)C(F)(F)CCI`, for which the result in [1], in assay [2], in assay [4], in assay [5], in assay [6] and in assay [7] was inactive. The outcome in assay [8], in [9], in assay [10], in [11], in assay [12] and in assay [13] was inactive. Besides, in assay [14], the outcome was inactive.
`O=C(O)C(F)(F)C(F)(F)C(F)(F)C(F)(F)C(F)(F)C(F)(F)C(F)F`: the outcome in assay [1], in assay [2], in assay [4], in assay [5], in assay [6] and in assay [7] was inactive. Besides, the result in assay [8], in assay [9], in assay [10], in assay [11], in assay [12] and in [13] was inactive. Besides, in [14], the result was inactive.
Regarding `CN(C(=O)C(F)(F)C(F)(F)C(F)(F)F)[Si](C)(C)C`, the outcome in [1], in [2], in assay [4], in assay [5], in [6] and in assay [7] was inactive. In addition, the result in assay [8], in assay [16], in assay [9], in assay [10], in assay [11] and in assay [12] was inactive. Also, the result in assay [13] and in [14] was inactive.
As to `NS(=O)(=O)C(F)(F)C(F)(F)C(F)(F)C(F)(F)C(F)(F)C(F)(F)F`, the outcome in assay [1], in assay [17], in assay [4], in assay [5], in [7] and in assay [8] was inactive. Also, the result in [9], in [10], in assay [11], in assay [12] and in [13] was inactive. Besides, the AC50 was 19.8 µM (active) and 21.1 µM (active) in [2]; 43.1 µM (active) and 39.1 µM (active) in assay [15]; 21.7 µM (active) and 30 µM (active) in assay [6]; 7.99 µM (active) in assay [8]; 13.4 µM (active) and 30 µM (active) in [14].
